Values without a mark were called inactive. Inconclusive results are not listed. Calls of active or inactive are those of the source. Unless noted, calls follow the shape of the dose curve; as a rule, active = well fitted curve in the direction sought with a large enough effect; inconclusive = small, poorly fitted or top-dose-only effect, or another doubt; inactive = no such curve, though single readings can be large; an effect the other way counts as inactive or inconclusive.

From PubChem BioAssay (NCATS) come the findings set out here.

Assay [1] deals with Glutathione peroxidase 1 (Homo sapiens) (UniProt P07203). The assay is described as follows: Primary qHTS Assay for Inhibitors of Recombinant Selenoprotein Glutathione Peroxidase 1 (GPX1) (AID 1845191). Also: nearly all actives have a fitted effect of over 65% in size. The procedure, abridged: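 Recombinant GPX1 (10 nM final) was preincubated with compound for 30 min at room temperature, then reacted with 1 mM GSH, 0.5 mM CHP, 0.5 mM NADPH and 100 nM glutathione reductase; NADPH fluorescence (340/450 nm) was read at 0 and 15 min.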
In general terms: In qHTS, concentration-response curves come from the screen itself.

The target in assay [2] is DNA repair nuclease/redox regulator APEX1 (Homo sapiens) (UniProt P27695). Kind of assay: qHTS Validation Assay for Inhibitors of the Human Apurinic/apyrimidinic Endonuclease 1 (APE1) (AID 1705;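 also: TAMRA fluorescence gain over two minutes as APE1 cuts a quenched THF abasic duplex; series mostly up to about 57 µM; % is scaled to controls: 0 for no effect and ±100 for the full control effect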). In outline:
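qHTS, 1536-well. APE1 + cpd 15 min RT → 50 nM TAMRA/BHQ-2 THF-abasic dsDNA substrate → kinetic fluorescence, 3 reads/60 s; delta(read3−read1) = reaction progress. No-enzyme buffer = negative control.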

Assay [3] in a line: Counterscreen for APE1 Inhibitors: Fluorescent Dye Displacement Validation Assay (AID 1707).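 Also: plate controls were ThO with dsDNA and no compound for no effect and ThO without dsDNA for full effect.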 The procedure, abridged:
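Thiazole Orange (250 nM) bound to 50 nM TAMRA-labelled dsDNA with tetrahydrofuran abasic site; displacement by DNA-binding compounds lowers fluorescence. Buffer 50 mM Tris-HCl pH 7.5, 50 mM NaCl, 2 mM MgCl2, 0.01% Tween-20; endpoint read at 480/540 nm.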
(In general: Counterscreens check selectivity or assay interference.)

The nature of assay [4]: Validation screen for inhibitors of Lassa infection (AID 463096; calls by dose curve; also: % is scaled to controls: 0 for no effect and ±100 for the full control effect).
Assay [5] is described as follows: Validation screen for small molecules that induce DNA re-replication in MCF 10A normal breast cells (AID 463097). Also: 0% is about no effect; nearly all actives have a fitted effect of over 60% in size. The procedure, abridged: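 Image-based qHTS: normal breast cells are incubated with compound for 48 hr, stained with Hoechst, and scanned for total nuclear fluorescence. Compounds raising the fraction of nuclei with elevated DNA content count as re-replication inducers.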

Assay [6] concerns the target Transient receptor potential cation channel subfamily V member 1 (Homo sapiens) (UniProt Q8NER1). Kind of assay: HTS Assay for Compounds that Act as Enhancers of the Vanilloid Receptor 1 (AID 488979). Also: 0% is about no effect. The procedure, abridged:
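TRPV1-expressing cells loaded with Fluo-8 calcium dye; compounds added and calcium influx read kinetically for 3 min (agonist phase), then capsaicin at EC20 added and read 2 min more for enhancement. Fluorescence ex 480/em 520 nm.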

Assay [7] has as its target Thyrotropin receptor (Homo sapiens) (UniProt P16473). The assay is described as follows: qHTS Assay for Antagonists of the Thyroid Stimulating Hormone Receptor (AID 488980). Also: series mostly up to about 58 µM; 0% is about no effect. The procedure, abridged:
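Readout is cAMP by HTRF competition between cellular cAMP and cAMP-d2 for a cryptate-labelled antibody. Antagonism was assessed in TSHR-transfected HEK293 cells stimulated with 4 nM TSH (EC80, final) in the presence of RO 20-1724.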

Assay [8] concerns the target Thyrotropin-releasing hormone receptor (Homo sapiens) (UniProt P34981). Kind of assay: qHTS for Small Molecule Agonists and Allosteric Enhancers of Human TRH Receptor: Validation Screen for Agonists (AID 493127;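 active = calcium activation more than 3 SD above the typical response in the agonist read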;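 also: intracellular calcium rise by fluo-8 fluorescence before TRH EC20 addition; 0% is about no effect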). As to conditions: TRH receptor agonist cell assay; at 2 µM; active compounds read high. The procedure, abridged:
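Cells 2000/well, 10% FCS, 18 h 33.5C/5% CO2 → fluo-8 Ca dye, RT 30 min–1.5 h → FDSS baseline 10 × 1 s → compound added → 230 cycles (1 s/cycle) agonist mode. TRH controls.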

The nature of assay [9]: Validation screen for small molecules that induce DNA re-replication in SW480 colon adenocarcinoma cells (AID 504364). Also: 0% is about no effect. The procedure, abridged: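 250 cells/well; compound pinned in; 48 hr, 37 C, 5% CO2; Hoechst added, 40 min; nuclear fluorescence imaged, 405 ex / 500-530 em; re-replication scored as increase in high-intensity nuclei.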
Assay [10] has as its target M-phase phosphoprotein 8 (Homo sapiens) (UniProt Q99549). The assay is described as follows: qHTS Validation Assay for Inhibitors for MPP8 Chromodomain Interactions with Methylated Histone Tails (AID 488949). Also: nearly all actives have a fitted effect of over 55% in size. Also: potency is read from the fitted curve at half-maximal effect. The procedure, abridged:
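50 nM MPP8 + 50 nM b-H3K9me3 peptide, PBS pH 7.4/0.01% Tween-20, 30 min RT; + cpd 30 min RT; + AlphaScreen donor/Ni-chelate acceptor beads 10 ug/mL final, 30 min dark; luminescence read.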

Thyrotropin-releasing hormone receptor (Homo sapiens), sequence (P34981 whole entry, looked up): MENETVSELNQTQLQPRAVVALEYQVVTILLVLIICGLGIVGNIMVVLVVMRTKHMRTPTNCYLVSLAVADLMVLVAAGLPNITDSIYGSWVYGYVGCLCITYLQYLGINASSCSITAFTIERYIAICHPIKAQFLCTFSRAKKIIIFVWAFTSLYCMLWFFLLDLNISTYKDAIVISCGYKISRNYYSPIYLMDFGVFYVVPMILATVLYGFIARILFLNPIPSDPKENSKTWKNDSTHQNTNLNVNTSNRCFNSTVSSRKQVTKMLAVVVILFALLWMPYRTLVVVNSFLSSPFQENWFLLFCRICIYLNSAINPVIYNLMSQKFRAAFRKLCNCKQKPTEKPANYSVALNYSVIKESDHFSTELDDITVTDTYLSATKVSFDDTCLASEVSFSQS
M-phase phosphoprotein 8 (Homo sapiens), sequence (Q99549 whole entry, looked up): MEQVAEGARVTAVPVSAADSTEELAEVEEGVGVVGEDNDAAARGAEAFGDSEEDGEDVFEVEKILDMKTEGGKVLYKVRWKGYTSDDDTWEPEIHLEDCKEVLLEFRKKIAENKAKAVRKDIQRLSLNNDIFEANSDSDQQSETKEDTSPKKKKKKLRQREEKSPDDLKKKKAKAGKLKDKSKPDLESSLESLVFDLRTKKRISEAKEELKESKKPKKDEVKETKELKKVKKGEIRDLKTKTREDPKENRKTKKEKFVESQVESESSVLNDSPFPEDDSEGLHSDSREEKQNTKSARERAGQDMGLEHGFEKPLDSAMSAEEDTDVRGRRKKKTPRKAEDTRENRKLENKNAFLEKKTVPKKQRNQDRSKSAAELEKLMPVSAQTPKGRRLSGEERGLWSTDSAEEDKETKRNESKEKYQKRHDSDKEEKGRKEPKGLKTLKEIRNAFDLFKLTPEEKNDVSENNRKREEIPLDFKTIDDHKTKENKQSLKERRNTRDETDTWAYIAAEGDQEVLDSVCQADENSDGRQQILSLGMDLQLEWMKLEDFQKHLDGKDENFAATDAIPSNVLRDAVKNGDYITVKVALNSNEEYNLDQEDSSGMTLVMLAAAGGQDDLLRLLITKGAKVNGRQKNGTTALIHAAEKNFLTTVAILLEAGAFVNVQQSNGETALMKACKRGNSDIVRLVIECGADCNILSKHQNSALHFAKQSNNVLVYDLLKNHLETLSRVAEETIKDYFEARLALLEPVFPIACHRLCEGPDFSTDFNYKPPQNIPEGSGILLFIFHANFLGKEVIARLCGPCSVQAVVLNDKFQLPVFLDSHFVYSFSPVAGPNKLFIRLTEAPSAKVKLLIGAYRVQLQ
Glutathione peroxidase 1 (Homo sapiens), sequence (P07203 whole entry, looked up): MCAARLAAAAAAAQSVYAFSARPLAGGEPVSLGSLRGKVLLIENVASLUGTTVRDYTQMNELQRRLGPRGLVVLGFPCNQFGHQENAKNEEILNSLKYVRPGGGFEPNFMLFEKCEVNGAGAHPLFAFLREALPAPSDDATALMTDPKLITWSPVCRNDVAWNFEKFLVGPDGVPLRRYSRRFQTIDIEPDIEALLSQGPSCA
Transient receptor potential cation channel subfamily V member 1 (Homo sapiens), sequence (Q8NER1 whole entry, looked up): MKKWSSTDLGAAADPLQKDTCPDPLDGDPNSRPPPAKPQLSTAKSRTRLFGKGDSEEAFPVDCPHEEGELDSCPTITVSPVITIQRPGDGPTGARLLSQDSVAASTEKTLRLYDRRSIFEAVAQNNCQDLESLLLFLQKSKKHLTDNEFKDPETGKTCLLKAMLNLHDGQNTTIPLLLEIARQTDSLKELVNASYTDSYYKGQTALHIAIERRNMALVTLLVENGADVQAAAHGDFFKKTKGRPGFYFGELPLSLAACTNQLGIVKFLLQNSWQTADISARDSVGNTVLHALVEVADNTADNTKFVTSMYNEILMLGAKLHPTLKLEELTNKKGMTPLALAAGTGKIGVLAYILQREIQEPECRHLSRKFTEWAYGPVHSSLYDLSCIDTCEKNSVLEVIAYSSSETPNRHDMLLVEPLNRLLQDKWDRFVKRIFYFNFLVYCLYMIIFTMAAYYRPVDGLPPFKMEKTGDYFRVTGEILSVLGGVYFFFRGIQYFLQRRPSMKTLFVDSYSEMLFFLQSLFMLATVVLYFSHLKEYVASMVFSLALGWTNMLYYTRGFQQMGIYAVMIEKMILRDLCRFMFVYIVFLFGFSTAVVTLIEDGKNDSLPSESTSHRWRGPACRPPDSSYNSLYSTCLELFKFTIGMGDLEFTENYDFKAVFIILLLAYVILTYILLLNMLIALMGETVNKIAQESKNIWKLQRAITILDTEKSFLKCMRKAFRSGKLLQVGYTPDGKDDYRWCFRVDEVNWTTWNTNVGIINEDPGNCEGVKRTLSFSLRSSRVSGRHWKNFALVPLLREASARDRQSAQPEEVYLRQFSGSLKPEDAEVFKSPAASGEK
Thyrotropin receptor (Homo sapiens), sequence (P16473 whole entry, looked up): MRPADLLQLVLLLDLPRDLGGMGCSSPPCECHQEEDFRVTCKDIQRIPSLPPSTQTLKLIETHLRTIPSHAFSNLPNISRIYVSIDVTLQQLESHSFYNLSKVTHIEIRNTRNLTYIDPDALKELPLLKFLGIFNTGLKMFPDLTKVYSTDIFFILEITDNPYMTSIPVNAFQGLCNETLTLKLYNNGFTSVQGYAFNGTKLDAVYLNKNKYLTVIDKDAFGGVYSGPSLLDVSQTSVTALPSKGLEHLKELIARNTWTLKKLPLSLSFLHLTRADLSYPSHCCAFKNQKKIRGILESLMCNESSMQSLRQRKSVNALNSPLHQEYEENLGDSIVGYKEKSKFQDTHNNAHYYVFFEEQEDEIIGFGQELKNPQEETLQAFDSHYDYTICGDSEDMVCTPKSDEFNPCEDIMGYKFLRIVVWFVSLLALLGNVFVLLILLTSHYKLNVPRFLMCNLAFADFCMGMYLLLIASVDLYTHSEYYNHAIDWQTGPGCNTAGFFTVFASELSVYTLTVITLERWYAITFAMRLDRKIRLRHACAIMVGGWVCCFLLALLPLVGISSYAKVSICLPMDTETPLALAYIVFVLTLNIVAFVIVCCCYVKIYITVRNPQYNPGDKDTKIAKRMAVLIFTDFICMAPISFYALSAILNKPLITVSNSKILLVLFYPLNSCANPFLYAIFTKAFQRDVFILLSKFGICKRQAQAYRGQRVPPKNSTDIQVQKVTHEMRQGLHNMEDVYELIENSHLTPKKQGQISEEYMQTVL
DNA repair nuclease/redox regulator APEX1 (Homo sapiens), sequence (P27695 whole entry, looked up): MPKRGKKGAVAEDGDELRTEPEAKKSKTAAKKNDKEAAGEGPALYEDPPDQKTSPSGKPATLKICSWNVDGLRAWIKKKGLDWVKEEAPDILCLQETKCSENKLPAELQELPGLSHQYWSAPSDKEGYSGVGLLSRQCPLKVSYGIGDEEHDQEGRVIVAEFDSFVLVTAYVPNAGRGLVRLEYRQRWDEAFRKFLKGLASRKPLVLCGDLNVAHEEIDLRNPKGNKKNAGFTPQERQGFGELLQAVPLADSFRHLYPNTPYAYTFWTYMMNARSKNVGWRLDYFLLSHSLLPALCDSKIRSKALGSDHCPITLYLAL

Take `C=C(C)[C@@H]1CCC(C)=C[C@H]1c1c(O)cc(CCCCC)cc1O`: the Potency result in assay [1] was “inactive”.

In the case of `Cc1c(N)nc([C@H](CC(N)=O)NC[C@@H](N)C(N)=O)nc1C(=O)N[C@H](C(=O)N[C@@H](C)[C@H](O)[C@@H](C)C(=O)N[C@@H](C(=O)NCCc1nc(-c2nc(C(=O)NCCC[S+](C)C)cs2)cs1)[C@@H](C)O)C(O[C@H]1O[C@H](CO)[C@H](O)[C@@H](O)[C@H]1O[C@H]1O[C@H](CO)[C@@H](O)[C@H](OC(N)=O)[C@@H]1O)c1cnc[nH]1` (some centres not stated), the Potency result in [1] is “inactive”.

Take `CN1C[C@@H](CS(=O)(=O)N(C)C)C[C@@H]2c3cccc4c3c(cn4C)C[C@H]21`: the Potency entry in assay [2], in [4] and in assay [5] was “inactive” throughout. The compound was called inactive in assay [3], in [6], in assay [7] and in assay [9]. The activation in assay [8] was 1.44%.

With `CCCN(CCC)[C@@H]1CCc2c(F)ccc(O)c2C1`, the Potency result in assay [2], in assay [4] and in assay [5] was “inactive” each time. For the same compound, the compound was classed as inactive in assay [3], in assay [6], in assay [7] and in assay [9]. In addition, in assay [8], the activation is -2.75%.

In the case of `COc1cc(C=C(C#N)C#N)cc(O)c1O`, the Potency result in [2] and in assay [4] was “inactive” throughout. Also, the compound was called inactive in [3], in [6], in assay [7] and in [9]. In addition, the Potency in assay [10] was 39.8 µM (active). Further, in [8], the activation was 2.88%.

As to `C=CCN1CC[C@@]2(C)c3cc(O)ccc3CC1[C@@H]2C`, the Potency entry in assay [2], in [4], in assay [5] and in [10] was “inactive” throughout. Further, the compound was called inactive in assay [3], in [6], in assay [7] and in assay [9]. The activation in [8] was 1.19%.

For `CC[C@@H](CO)NC(=O)[C@H]1C=C2c3cccc4c3c(cn4C)C[C@H]2N(C)C1`, the Potency result in [5] and in [10] was “inactive” each time. Also, the outcome in assay [6] and in [9] was inactive. The activation in [8] is -2.81%.

Regarding `C#CCN(C)C(C)Cc1ccccc1` (configuration not stated), the Potency entry in [2], in [4], in assay [5] and in assay [10] was “inactive” in each case. Also, the call in assay [3], in assay [6], in assay [7] and in assay [9] was inactive. Besides, the activation in assay [8] is -5.25%.

For the compound `C[N+]1(C)C2CC(OC(=O)C(CO)c3ccccc3)CC1C1OC12` (configuration not stated), the Potency result in [2], in assay [4], in assay [5] and in assay [10] was “inactive” each time. Further, the compound was called inactive in assay [3], in assay [6], in assay [7] and in assay [9].

As to `CCC(CO)NC(=O)[C@@H]1C=C2c3cccc4[nH]cc(c34)C[C@H]2N(C)C1` (some centres not stated), the result in [3], in assay [6], in assay [7] and in [9] was inactive. For the same compound, the Potency result in assay [4], in assay [5] and in assay [10] was “inactive” each time. The activation in assay [8] was -2.81%.

`NCC#Cc1ccccc1`: the Potency entry in assay [2], in assay [4], in assay [5] and in assay [10] was “inactive” in each case. The compound was classed as inactive in assay [3], in [6] and in assay [7]. In addition, the activation in assay [8] is 1.69%.

With `C[C@]12CC[C@H]3[C@@H](CCC4C[C@H](O)CC[C@@]43C)[C@@H]1CC[C@@H]2O` (some centres not stated), the Potency entry in assay [2], in [4], in assay [5] and in assay [10] was “inactive” each time. Further, the result in assay [3], in assay [6], in [7] and in [9] was inactive. Besides, the activation in assay [8] is 1.31%.

Take `Oc1ccc2c3c1O[C@H]1[C@@H](O)CC[C@@]4(O)C(C2)N(CC2CCC2)CCC314` (some centres not stated): the Potency entry in assay [2], in [4], in [5] and in assay [10] was “inactive” throughout. The outcome in assay [3], in assay [6], in assay [7] and in [9] was inactive. For the same compound, in assay [8], the activation is 1.31%.

Consider `N#CC(=Cc1ccc(O)c(O)c1)C(N)=S`, for which the call in assay [3], in assay [6], in assay [7] and in [9] was inactive. The Potency result in assay [4] and in assay [5] was “inactive” each time. The Potency in assay [10] is 44.7 µM (active). In addition, the activation in assay [8] was 3.19%.

Regarding `Nc1ncnc2c1ncn2[C@@H]1O[C@H](COP(=O)(O)CP(=O)(O)OP(=O)(O)O)[C@H](O)[C@H]1O`, the Potency entry in assay [2], in assay [5] and in [10] was “inactive” each time. For the same compound, the compound was called inactive in assay [3], in [6], in assay [7] and in assay [9]. Also, the activation in assay [8] is 1.25%.
